Experimental data: PubChem BioAssay (NCI)
This is part of a sample that, as a whole, favours compounds with a hit. Of some 83,000 tested, about 20% had one in any assay.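 In brief: 96-well plates, 48 h treatment, single concentration, percent growth endpoint.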 Activity calls are given as the source filed them. The calls were made as follows: active = growth percent below 10; inactive = the rest.

What was measured:
Test in all cases: NCI-60 one-dose screen, 48 h (100 = growth as untreated, 0 = no growth, -100 = all killed)
Settings in all cases: 10 µM
SR leukemia = tested on: SR leukemia
RPMI-8226 leukemia = tested on: RPMI-8226 leukemia
OVCAR-8 ovarian = tested on: OVCAR-8 ovarian
OVCAR-5 ovarian = tested on: OVCAR-5 ovarian
OVCAR-4 ovarian = tested on: OVCAR-4 ovarian
SK-OV-3 ovarian = tested on: SK-OV-3 ovarian
IGROV1 ovarian = tested on: IGROV1 ovarian
OVCAR-3 ovarian = tested on: OVCAR-3 ovarian
HS 578T breast = tested on: HS 578T breast
NCI/ADR-RES ovarian = tested on: NCI/ADR-RES ovarian
T-47D breast = tested on: T-47D breast
BT-549 breast = tested on: BT-549 breast
MDA-MB-435 melanoma = tested on: MDA-MB-435 melanoma
SW-620 colon = tested on: SW-620 colon
MCF7 breast = tested on: MCF7 breast
HCT-116 colon = tested on: HCT-116 colon
HCC-2998 colon = tested on: HCC-2998 colon
KM12 colon = tested on: KM12 colon

Measured: growth

Cc1ccc2oc(=O)cc(/C(=C3/C=CC=N3)c3ccc[nH]3)c2c1
active: SR leukemia -9.31% | RPMI-8226 leukemia -16.9% | OVCAR-8 ovarian -20.2% | SK-OV-3 ovarian -16% | OVCAR-3 ovarian -23.3% | NCI/ADR-RES ovarian 0.0095% | T-47D breast -1.91% | BT-549 breast -11.4% | MDA-MB-435 melanoma -24.8% | MCF7 breast 7.32% | HCT-116 colon 1.45% | HCC-2998 colon -17% | KM12 colon -17.6%
inactive: OVCAR-5 ovarian 21.1% | OVCAR-4 ovarian 28% | IGROV1 ovarian 16.6% | HS 578T breast 12.9% | SW-620 colon 20.9%

CC(=O)OC1Oc2ccccc2-c2oc(=O)c(-c3ccc(F)cc3)cc21 (stereo unspecified)
active: HS 578T breast -26.6%
inactive: SR leukemia 65.3% | RPMI-8226 leukemia 90.8% | OVCAR-8 ovarian 77.7% | OVCAR-5 ovarian 104% | OVCAR-4 ovarian 88.6% | SK-OV-3 ovarian 92.6% | IGROV1 ovarian 59.8% | OVCAR-3 ovarian 110% | NCI/ADR-RES ovarian 96.4% | T-47D breast 77.2% | BT-549 breast 80.6% | MDA-MB-435 melanoma 51.5% | SW-620 colon 12.8% | MCF7 breast 63.2% | HCT-116 colon 86.5% | KM12 colon 89.9%

O=C(Nc1ccc(CN2CCOCC2)cc1)c1ccc(-c2cc(Cl)ccc2Cl)o1
inactive: OVCAR-8 ovarian 36% | OVCAR-5 ovarian 72.1% | OVCAR-4 ovarian 50.6% | SK-OV-3 ovarian 81.5% | IGROV1 ovarian 34% | OVCAR-3 ovarian 70.9% | HS 578T breast 72.2% | NCI/ADR-RES ovarian 46.9% | T-47D breast 34.7% | BT-549 breast 102% | HCT-116 colon 22.3%
active: SR leukemia -12.9% | RPMI-8226 leukemia -5.45% | MDA-MB-435 melanoma -10.5% | SW-620 colon -2.26% | MCF7 breast -34.1% | HCC-2998 colon -83.5% | KM12 colon 8.82%

Cc1ccc(C)c(S(=O)(=O)NC2c3ccccc3Oc3ccccc32)c1
inactive: SR leukemia 63% | RPMI-8226 leukemia 98.2% | OVCAR-8 ovarian 90.6% | OVCAR-5 ovarian 103% | OVCAR-4 ovarian 92.6% | SK-OV-3 ovarian 102% | IGROV1 ovarian 96% | OVCAR-3 ovarian 95.9% | HS 578T breast 107% | NCI/ADR-RES ovarian 88.5% | T-47D breast 72.1% | BT-549 breast 102% | MDA-MB-435 melanoma 107% | SW-620 colon 88.8% | MCF7 breast 90.8% | HCT-116 colon 91.8% | HCC-2998 colon 104% | KM12 colon 102%

CC(=O)N(O)c1ccc(/C=C/c2ccccc2)cc1
active: SR leukemia 9.19% | SK-OV-3 ovarian 9.48% | IGROV1 ovarian -14%
inactive: RPMI-8226 leukemia 46.8% | OVCAR-8 ovarian 32.1% | OVCAR-5 ovarian 33.1% | OVCAR-4 ovarian 54.7% | OVCAR-3 ovarian 42% | HS 578T breast 61.7% | NCI/ADR-RES ovarian 22.6% | T-47D breast 20.5% | BT-549 breast 43.5% | MDA-MB-435 melanoma 55.1% | SW-620 colon 23.3% | MCF7 breast 16.7% | HCT-116 colon 19.7% | HCC-2998 colon 14.3% | KM12 colon 47.9%

N#Cc1c2c([nH]c(=O)c1C(N)=O)CCCCC2
inactive: SR leukemia 108% | RPMI-8226 leukemia 103% | OVCAR-8 ovarian 102% | OVCAR-5 ovarian 97.2% | OVCAR-4 ovarian 116% | SK-OV-3 ovarian 91.6% | IGROV1 ovarian 102% | OVCAR-3 ovarian 113% | HS 578T breast 91.4% | NCI/ADR-RES ovarian 111% | T-47D breast 79.2% | BT-549 breast 100% | MDA-MB-435 melanoma 108% | SW-620 colon 101% | MCF7 breast 103% | HCT-116 colon 91.8% | HCC-2998 colon 111% | KM12 colon 106%

NC(N)=NS(=O)(=O)c1ccc(Nc2ccc3nnc(-c4ccncc4)n3n2)cc1
inactive: SR leukemia 96.9% | RPMI-8226 leukemia 104% | OVCAR-8 ovarian 96.7% | OVCAR-5 ovarian 100% | OVCAR-4 ovarian 103% | SK-OV-3 ovarian 104% | IGROV1 ovarian 113% | OVCAR-3 ovarian 110% | HS 578T breast 99.6% | NCI/ADR-RES ovarian 105% | T-47D breast 96.4% | BT-549 breast 112% | MDA-MB-435 melanoma 110% | SW-620 colon 97.6% | MCF7 breast 91.3% | HCT-116 colon 100% | HCC-2998 colon 99.1% | KM12 colon 100%

N=C(N)c1ccc(-c2ccc(-c3ccccc3)s2)cc1F
active: SR leukemia -11.6% | RPMI-8226 leukemia -60.2% | OVCAR-8 ovarian -32.9% | OVCAR-5 ovarian -96.8% | OVCAR-4 ovarian -57.2% | SK-OV-3 ovarian -92.4% | IGROV1 ovarian -51.2% | OVCAR-3 ovarian -94.6% | HS 578T breast -41.6% | NCI/ADR-RES ovarian -50.8% | T-47D breast -65.6% | BT-549 breast -96.8% | MDA-MB-435 melanoma -84.2% | SW-620 colon -85.4% | MCF7 breast -71.7% | HCT-116 colon -91.8% | HCC-2998 colon -79.1% | KM12 colon -86.1%

O=C1/C(=C/c2ccc(O)cc2O)N=C2SCCCN12
inactive: SR leukemia 89.8% | RPMI-8226 leukemia 103% | OVCAR-8 ovarian 97.5% | OVCAR-5 ovarian 92.9% | OVCAR-4 ovarian 97.1% | SK-OV-3 ovarian 102% | IGROV1 ovarian 101% | OVCAR-3 ovarian 98.6% | HS 578T breast 105% | NCI/ADR-RES ovarian 98.7% | T-47D breast 85% | BT-549 breast 96.9% | MDA-MB-435 melanoma 99.2% | SW-620 colon 107% | MCF7 breast 108% | HCT-116 colon 99.5% | HCC-2998 colon 119% | KM12 colon 91.3%
